Source: PubChem BioAssay
Most compounds without a hit are left out; they make up all but 2.3% or so of the library.
CHRM1 agonist: human M1 muscarinic receptor agonists, primary screen, Fluo-8 calcium fluorescence, CHO-K1 cells, HTS; Muscarinic acetylcholine receptor M1 (Homo sapiens), P11229; CHO-K1 hM1, agonist mode; 0% DMSO, 100% acetylcholine EC100; activation, % at 3 µM; 0.33% of 360,000 active; AID 588814, 2011;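 active means activation above the run's mean compound activation plus 3 SD, cut at about 16% in these data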;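 further: peak over basal fluorescence ratio within a 140 s kinetic read after compound addition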
Target sequence (P11229 whole entry, looked up): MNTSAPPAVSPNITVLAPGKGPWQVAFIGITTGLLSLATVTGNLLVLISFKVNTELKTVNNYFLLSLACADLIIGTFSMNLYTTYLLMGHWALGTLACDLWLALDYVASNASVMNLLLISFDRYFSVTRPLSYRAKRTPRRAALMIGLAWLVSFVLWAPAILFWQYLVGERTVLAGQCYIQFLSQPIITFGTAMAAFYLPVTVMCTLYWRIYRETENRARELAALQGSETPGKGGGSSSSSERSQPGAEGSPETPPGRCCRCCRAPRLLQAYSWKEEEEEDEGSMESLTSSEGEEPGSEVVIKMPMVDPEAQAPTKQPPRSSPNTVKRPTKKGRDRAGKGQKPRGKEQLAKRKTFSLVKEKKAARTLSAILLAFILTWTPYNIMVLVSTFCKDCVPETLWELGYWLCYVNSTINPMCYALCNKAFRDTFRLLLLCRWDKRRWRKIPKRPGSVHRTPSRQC
M1 ag parental: counter-screen for M1 agonists: effect in parental CHO-K1 cells; 0.48% of 360,000 active; activation, % at 3 µM; Fluo-8 calcium fluorescence; scaled to maximal ATP response, vehicle zero; AID 602248, 2012; in the data active means activation above about 15%;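 further: untransfected CHO-K1 host cells lacking M1 receptor as counterscreen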
M1 PAM: human M1 muscarinic receptor positive allosteric modulators, primary screen, CHO-K1 cells, Fluo-8 calcium fluorescence, 1536-well | Muscarinic acetylcholine receptor M1 (Homo sapiens), P11229 | CHO-K1 hM1, ACh EC20; 0% = ACh EC20, 100% = maximal ACh | activation, % at 3 µM | 0.088% of 360,000 active | AID 588819, 2011; in the data active means activation above about 19%, passing the limit was not always enough
CHO-K1 Ca antag: counter-screen for M1 antagonists: effect in parental CHO-K1 cells; ATP-induced calcium, Fluo-8 fluorescence; inhibition, % at 3 µM; 0.6% of 360,000 active; AID 602250;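 active means inhibition above a per-plate cutoff, the plate's mean sample inhibition plus 3 SD, cut at about 24% in these data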;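 further: 0% = DMSO plus EC80 ATP and 100% = DMSO alone without ATP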
M1 PAM parental: nonselective calcium activators in parental CHO-K1 cells, primary screen, counter-screen for M1 PAM project, cell-based, Fluo-8 calcium fluorescence, full deck, 1536-well; activation, % at 3 µM; ATP EC20; 0% at ATP EC20, 100% at ATP max; 0.02% of 360,000 active;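 active means activation above the run cutoff, the mean activation of all test compounds plus 3 SD, cut at about 40% in these data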;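 further: peak over basal fluorescence ratio in a 140 s read after ATP addition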
CHRM1 antagonist: human M1 muscarinic receptor antagonists, primary screen, CHO-K1 cells, Fluo-8 calcium fluorescence, 1536-well | CHO-K1 hM1, ACh EC80 antagonist | inhibition, % at 3 µM | 1.3% of 360,000 active | AID 588852, 2011;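 active means percent inhibition above its own plate's cutoff, namely the mean of that plate's compound wells plus 3 SD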;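 further: peak over basal fluorescence ratio during 140 s after agonist addition; 0% = ACh EC80 plus DMSO and 100% = DMSO alone without agonist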
The depositor's hits bear a star.

Screening CC1CCC(C(C)C)C(OC(=O)C[n+]2cccc(C(N)=O)c2)C1 (centres undefined) returned CHRM1 agonist -6.2, M1 ag parental -0.6, M1 PAM -7.1, CHO-K1 Ca antag -0.6, M1 PAM parental 12.0 and CHRM1 antagonist -14.3.
CCC(C(=O)Nc1ccc(C(=O)N2CCCC2)cc1)c1ccccc1 (centres undefined) was read as CHRM1 agonist 17.9*, M1 ag parental 10.9, M1 PAM -7.6, CHO-K1 Ca antag -3.4, M1 PAM parental 2.1 and CHRM1 antagonist 13.2.
For COc1ccccc1NC(=O)C(C)N(C)CC(=O)Nc1cccc2ccccc12 (centres undefined) the results were CHRM1 agonist 0.1, M1 ag parental 1.3, M1 PAM 0.0, CHO-K1 Ca antag -17.5, M1 PAM parental 10.1 and CHRM1 antagonist -7.5.
`Cc1ccc(Cn2c(C3CCCN3c3nc(C)cs3)nc3cc(C(F)(F)F)ccc32)cc1` (centres undefined) gave CHRM1 agonist -5.8, M1 ag parental 0.3, M1 PAM -1.3, CHO-K1 Ca antag -20.6, M1 PAM parental 23.1 and CHRM1 antagonist 5.5.
Cc1cc2nc3n(c2cc1C)CCCN3 was read as CHRM1 agonist -10.6, M1 ag parental 0.4, M1 PAM -23.3, CHO-K1 Ca antag 9.5, M1 PAM parental -13.0 and CHRM1 antagonist 34.3*.
Screening O=C(Nc1nc(-c2ccccc2)cs1)c1ccc(N2CCOCC2)c([N+](=O)[O-])c1 returned CHRM1 agonist -0.4, M1 ag parental 12.3, M1 PAM -17.5, CHO-K1 Ca antag 25.4*, M1 PAM parental -1.9 and CHRM1 antagonist 36.8.
For O=C(c1ccc(Br)o1)N1CCN(C23CC4CC(CC(C4)C2)C3)CC1 the results were CHRM1 agonist -6.3, M1 ag parental 0.3, M1 PAM -22.0, CHO-K1 Ca antag 12.5, M1 PAM parental -11.7 and CHRM1 antagonist 67.1*.
For CCCCN1CCC(CN2C(=S)NC[C@@H]2CC(C)C)CC1 the results were CHRM1 agonist -11.3, M1 ag parental 0.8, M1 PAM 6.2, CHO-K1 Ca antag -1.7, M1 PAM parental 18.5 and CHRM1 antagonist -3.2.
`O=C(CN1C(=O)CSc2ccc(S(=O)(=O)N3CCOCC3)cc21)NCCCN1CCOCC1` gave CHRM1 agonist -3.3, M1 ag parental 0.3, M1 PAM 4.0, CHO-K1 Ca antag -1.4, M1 PAM parental -7.6 and CHRM1 antagonist -1.3.
For C[C@H](CO)N1C[C@H](C)[C@@H](CN(C)Cc2ccccc2)Oc2c(NC(=O)c3ccncc3)cccc2C1=O the results were CHRM1 agonist -6.1, M1 ag parental 0.6, M1 PAM 2.0, CHO-K1 Ca antag -9.6, M1 PAM parental -5.8 and CHRM1 antagonist -3.6.
`CCC(c1nnnn1-c1ccc2c(c1)OCCO2)N1CCN(c2ccccc2OC)CC1` (centres undefined) gave M1 ag parental 6.5, CHO-K1 Ca antag -19.2 and M1 PAM parental -0.7.
Cc1nc2scc(C)n2c(=O)c1S(=O)(=O)NCC1CCN(Cc2ccc(F)cc2)CC1 was read as CHRM1 agonist -5.8, M1 ag parental -0.1, M1 PAM -0.9, CHO-K1 Ca antag -18.2, M1 PAM parental 9.2 and CHRM1 antagonist -3.8.
For Cc1cccc(NS(=O)(=O)c2cccc(C(=O)NCC(c3ccco3)N3CCCCC3)c2)c1 (centres undefined) the results were CHRM1 agonist -6.9, M1 ag parental 0.8, M1 PAM -3.3, CHO-K1 Ca antag 0.9, M1 PAM parental -20.9 and CHRM1 antagonist 6.2.
`CCn1c(=O)c(C(=O)CN2CCCc3ccccc32)c(N)n(Cc2ccccc2)c1=O` gave CHRM1 agonist -5.7, M1 ag parental 0.0, M1 PAM -9.7, CHO-K1 Ca antag 14.4, M1 PAM parental 1.9 and CHRM1 antagonist 22.2*.
Cc1ccc(S(=O)(=O)CCN2C=CC(C(F)(F)F)=NCC2)cc1 was read as CHRM1 agonist 6.1, M1 ag parental 16.8*, M1 PAM 13.6, CHO-K1 Ca antag 2.1, M1 PAM parental 10.9 and CHRM1 antagonist -14.1.
For CC(NC(=O)Nc1ccc(Cl)c(Cl)c1)C(c1ccccc1)N1CCOCC1 (centres undefined) the results were CHRM1 agonist 30.4*, M1 ag parental 38.2*, M1 PAM 2.5, CHO-K1 Ca antag 13.7, M1 PAM parental 10.0 and CHRM1 antagonist 9.9.
NNC(=O)c1nnn(-c2nonc2N)c1-c1cccs1 was read as CHRM1 agonist 2.5, M1 ag parental 1.1, M1 PAM 21.6*, CHO-K1 Ca antag -20.4, M1 PAM parental 9.0 and CHRM1 antagonist -28.6.
COc1ccc(C(CNC(=O)Cc2ccccc2Cl)N2CCCCC2)cc1 (centres undefined) was read as CHRM1 agonist -10.2, M1 ag parental 1.1, M1 PAM -27.6, CHO-K1 Ca antag -9.7, M1 PAM parental -3.3 and CHRM1 antagonist 37.6*.
Screening Cc1nc2c(nnn2Cc2ccccc2)c(=O)[nH]1 returned CHRM1 agonist -3.2, M1 ag parental -0.1, M1 PAM -4.9, CHO-K1 Ca antag 25.3*, M1 PAM parental -12.5 and CHRM1 antagonist 6.1.
`COC(=O)C1CCN(c2ccc(C(N)=O)cc2[N+](=O)[O-])CC1` gave CHRM1 agonist -2.9, M1 ag parental 1.6, M1 PAM -4.2, CHO-K1 Ca antag 3.1, M1 PAM parental -0.8 and CHRM1 antagonist 9.5.
`Cc1ccc(-c2cc(C(=O)N3CCN(c4ncccn4)CC3)c3ccccc3n2)cc1` gave CHRM1 agonist 0.4, M1 ag parental 3.2, M1 PAM -13.4, CHO-K1 Ca antag 0.1, M1 PAM parental 9.6 and CHRM1 antagonist 31.3*.
`COc1cc(C(=O)NCc2cc3ccccc3n2C)cc(OC)c1OC` gave CHRM1 agonist -2.5, M1 ag parental 16.4*, M1 PAM -0.9, CHO-K1 Ca antag 15.9, M1 PAM parental -11.3 and CHRM1 antagonist -3.1.
For CN(Cc1ccccc1O)CC1CCCN(CCc2ccc(Cl)cc2)C1 (centres undefined) the results were CHRM1 agonist -9.2, M1 ag parental 0.4, M1 PAM -29.4, CHO-K1 Ca antag 8.4, M1 PAM parental -7.2 and CHRM1 antagonist 80.0*.
Screening O=C(NCCN1C(=O)S/C(=C\c2ccccc2)C1=O)c1cc(S(=O)(=O)N2CCOCC2)c(Cl)cc1Cl returned CHRM1 agonist -4.0, M1 ag parental 15.1*, M1 PAM -6.3, CHO-K1 Ca antag 21.0, M1 PAM parental -12.7 and CHRM1 antagonist 43.3*.
Screening CCOc1ccccc1NC(=O)CC1(CC(=O)N2CCOCC2)CCCC1 returned CHRM1 agonist -0.6, M1 ag parental 0.8, M1 PAM 9.4, CHO-K1 Ca antag -6.8, M1 PAM parental -12.9 and CHRM1 antagonist -15.7.
